The list is not random: actives were taken first. Their share in the collection is about 3.6%.
A549 tox-1 – Nrf2 qHTS screen for inhibitors: counterscreen for cytotoxicity. A549 ARE-Fluc cells, CellTiter-Fluor viability, 18-24 h. Potency, µM (series often up to 46 µM), inactives show top-dose activity change, negative = cytotoxicity, hits mostly inhibitors. 0.16% of 390,000 active. AID 504648, 2011; also: % is scaled to controls: 0 for no effect and ±100 for the full control effect
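A549 ARE_Fluc cells in 5% FBS OPTI-MEM were exposed to compounds in concentration-response for 18-24 h at 37 deg C. Viability was read by CellTiter-Fluor fluorescence (Ex 405/Em 525) after 30 min, before the luciferase read.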
TGFb inhibitor – qHTS for Inhibitors of TGF-b; 1.2% of 410,000 active; Potency, µM (titrated, usually from 46.1 µM), inactives show at the top dose activity, negative = inhibition, most hits filed as inhibitors; HepG2 CAGA-GFP TGF-b/SMAD3 reporter, GFP fluorescence, 18 h; TGF-beta stimulated, 500 pg/mL final; AID 588855, 2011; also: % is scaled to controls: 0 for no effect and ±100 for the full control effect; nearly all actives have a fitted effect of over 65% in size
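First, reporter cells (HEPG2 CAGA-GFP) rested 2 h at 37 degrees C. Next, compounds were pinned in and TGF-beta added to 500 pg/mL final. After 18 h, GFP was imaged per cell and summed per well.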
HepG2 tox-1 – qHTS for Inhibitors of TGF-b: Cytotox Counterscreen. 0.76% of 410,000 active. HepG2 CAGA-GFP viability, ATP luminescence, 18 h. Potency, µM (titrated, usually from 46.1 µM), without a hit: at the highest dose activity change, negative = cytotoxicity, hits mostly cytotoxic
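HepG2 CAGA-GFP cells (1000/well, DMEM with 1% FBS) received compound, then TGF-beta at 500 pg/mL final, and were incubated 18 hours at 37 degrees C. Viability was read by CellTiter-Glo luminescence. Media-only wells were set as complete cell-killing and DMSO as no toxicity.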
Nrf2 block – Nrf2 qHTS screen for inhibitors. Potency, µM (highest dose often 46 µM), without a hit: at the highest dose activity change, negative = inhibition, actives largely listed as inhibitors. 2.1% of 360,000 active. A549 ARE-Fluc reporter, luciferase luminescence, 18-24 h; also: % is scaled to controls: 0 for no effect and ±100 for the full control effect; nearly all actives have a fitted effect of over 60% in size
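Nrf2 function is reported as luminescence of an ARE-controlled luciferase in A549 cells. Compounds were tested at several concentrations, and a CellTiter-Fluor read on the same wells flagged cytotoxicity.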
Nrf2 ARE act – qHTS of Nrf2 Activators. AREc32 ARE-luciferase reporter (MCF7-derived line), luminescence, 24 h. Potency, µM (series often up to 46.1 µM), inactives show at the top dose activation, most hits filed as activators. 0.31% of 410,000 active. AID 624171, 2012; also: % of control where 0% means no effect; nearly all actives have a fitted effect of over 65% in size
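Each well held 1000 AREc32 cells, which were incubated with compound for 24 hr at 37 deg C after overnight attachment, and ARE reporter activity was quantified by firefly luciferase luminescence.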
FLuc enzyme inh – Nrf2 qHTS screen for inhibitors: Purified Fluc Biochemical Counterscreen for Hit Validation | Potency, µM (top dose mostly 57.5 µM), inactives show at the top dose activity change, negative = inhibition, actives largely listed as inhibitors | purified firefly luciferase, luminescence inhibition | 4% of 1,400 active | shares compounds with Nrf2 block; also: % is scaled to controls: 0 for no effect and ±100 for the full control effect; nearly all actives have a fitted effect of over 65% in size
Target sequence (P08659 whole entry, looked up): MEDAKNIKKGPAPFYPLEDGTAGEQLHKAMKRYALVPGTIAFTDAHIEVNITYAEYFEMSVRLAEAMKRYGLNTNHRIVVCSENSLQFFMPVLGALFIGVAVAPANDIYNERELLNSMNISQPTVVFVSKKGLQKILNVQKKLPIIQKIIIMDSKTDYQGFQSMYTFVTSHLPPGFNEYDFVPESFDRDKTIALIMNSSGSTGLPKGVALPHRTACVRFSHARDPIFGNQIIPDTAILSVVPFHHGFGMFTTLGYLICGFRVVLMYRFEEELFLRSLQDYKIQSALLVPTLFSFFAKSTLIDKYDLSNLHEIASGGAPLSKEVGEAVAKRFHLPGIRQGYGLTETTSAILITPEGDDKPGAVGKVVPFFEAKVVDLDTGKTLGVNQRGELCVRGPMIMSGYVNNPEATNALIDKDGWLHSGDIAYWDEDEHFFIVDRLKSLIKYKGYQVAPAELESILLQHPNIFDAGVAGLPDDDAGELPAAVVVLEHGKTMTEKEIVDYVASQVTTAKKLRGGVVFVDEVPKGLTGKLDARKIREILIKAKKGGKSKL
A549 tox-2 – Nrf2 qHTS screen for inhibitors: A549 ARE-Fluc Cytotoxicity Counterscreen for Hit Validation; shares compounds with Nrf2 block; A549 ARE-Fluc cells, cytotoxicity counterscreen; Potency, µM (titrated, usually from 46.1 µM), for the others: at the highest dose activity change, negative = cytotoxicity, actives largely listed as inhibitors; 2% of 1,400 active;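 also: cells exposed to compounds for 18 to 24 hours; % is scaled to controls: 0 for no effect and ±100 for the full control effect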
Nrf2 ARE inh – Nrf2 qHTS screen for inhibitors: Nrf2 A549 ARE-Fluc Confirmation Assay for Hit Validation. shares compounds with Nrf2 block. A549 ARE-firefly luciferase reporter, luminescence. Potency, µM (doses to about 46.1 µM), for inactives: at the highest dose activity change, negative = inhibition, actives largely listed as inhibitors. 74% of 1,400 active; also: % is scaled to controls: 0 for no effect and ±100 for the full control effect; nearly all actives have a fitted effect of over 65% in size
TGFb CAGA inh – qHTS for Inhibitors of TGF-b: Confirmation of Cherry Picks; shares compounds with TGFb inhibitor; HepG2 CAGA-GFP TGF-b reporter, GFP fluorescence, 18 h; cells stimulated with TGF-beta, 500 pg/mL; Potency, µM (doses to about 46.1 µM), for the others: at the highest dose activity, negative = inhibition, usual class: inhibitors; 63% of 1,600 active; also: % is scaled to controls: 0 for no effect and ±100 for the full control effect; nearly all actives have a fitted effect of over 65% in size
HepG2 tox-2 – qHTS for Inhibitors of TGF-b: Cytotox Counterscreen for Cherry Picks; shares compounds with TGFb inhibitor; HepG2 CAGA-GFP viability, ATP luminescence, 18 h; cells stimulated with TGF-beta, 500 pg/mL; Potency, µM (doses to about 46.1 µM), inactives show top-dose activity, negative = cytotoxicity, hits mostly inhibitors; 27% of 1,600 active; also: % is scaled to controls: 0 for no effect and ±100 for the full control effect; nearly all actives have a fitted effect of over 70% in size
CCL64 TGFb inh – qHTS for Inhibitors of TGF-b: CCL64 Cells Orthogonal Assay for Cherry Picks; Potency, µM (titrated, usually from 46.1 µM), inactives show at the highest dose activity, negative = inhibition, usual class: inhibitors; 41% of 1,600 active; shares compounds with TGFb inhibitor; CCL64 CAGA-GFP reporter, TGF-b stimulated, GFP fluorescence, 18 h; also: nearly all actives have a fitted effect of over 65% in size
COP TGFb inh – qHTS for Inhibitors of TGF-b: Hit Validation in HepG2 Cells using COP promoter; shares compounds with TGFb inhibitor; HepG2 COP-GFP TGF-b reporter, GFP fluorescence, 18 h; cells stimulated by added recombinant TGF-beta; Potency, µM (highest dose often 46.1 µM), for inactives: top-dose activity, negative = inhibition, actives largely listed as inhibitors; 3% of 1,600 active; also: nearly all actives have a fitted effect of over 70% in size
An asterisk follows results filed as active; ? = inconclusive; nt = no result given. Calls follow the shape of the dose curve; as a rule, active = well fitted curve in the direction sought with a large enough effect; inconclusive = small, poorly fitted or top-dose-only effect, or another doubt; inactive = no such curve, though single readings can be large; an effect the other way counts as inactive or inconclusive. Potency is read from the fitted curve at half-maximal effect.

SMILES	A549 tox-1	TGFb inhibitor	HepG2 tox-1	Nrf2 block	Nrf2 ARE act	FLuc enzyme inh	A549 tox-2	Nrf2 ARE inh	TGFb CAGA inh	HepG2 tox-2	CCL64 TGFb inh	COP TGFb inh
COc1ccc(C[C@H]2NC[C@H](O)[C@H]2OC(C)=O)cc1	?	0.22µM*	-20%	0.12µM*	-1%	-18%	1%	7.3µM*	0.073µM*	0.65µM*	0.1µM*	-1%
CN(C)/C=c1\sc2c(C#N)cc(C(=O)c3ccc(Br)cc3)n2c1=O	-14%	-6%	-8%	?	1%	nt	nt	nt	nt	nt	nt	nt
CC(=O)OC1N=C(c2ccccc2)c2ccccc2NC1=O (stereo not given)	-1%	-2%	14%	8%	0%	nt	nt	nt	nt	nt	nt	nt
CC1CC(C)CN(C(=O)COC(=O)c2cn(C)c3ccccc23)C1 (stereo not given)	0%	-1%	-8%	-4%	0%	nt	nt	nt	nt	nt	nt	nt
C[C@H]1C[C@@H](C)C(=O)[C@@H]([C@H](O)CC2CC(=O)NC(=O)C2)C1	?	0.71µM*	-21%	0.41µM*	-2%	0%	-27%	13µM*	1µM*	?	0.33µM*	25%
Nc1nc(F)nc2c1ncn2[C@@H]1O[C@H](CO)[C@@H](O)[C@@H]1O	-5%	0.5µM*	-38%	5.8µM*	-1%	-2%	-21%	16µM*	0.46µM*	0.46µM*	-33%	42%
CC12CCC3C(CCC4(O)CC(O)CCC34C=NO)C1(O)CCC2C1=COC(=O)C1 (stereo not given)	?	1µM*	-43%	0.058µM*	-3%	1%	?	0.1µM*	12µM*	1µM*	0.29µM*	57%
Cn1cc([N+](=O)[O-])c(C(=O)Nc2ccc3c(C(F)(F)F)cc(=O)oc3c2)n1	-2%	?	-22%	-17%	?	nt	nt	nt	nt	nt	nt	nt
